Screens (PubChem)
HPGD block – qHTS Assay for Inhibitors of HPGD (15-Hydroxyprostaglandin Dehydrogenase); 15-hydroxyprostaglandin dehydrogenase [NAD(+)] (Homo sapiens), P15428; purified HPGD, NADH fluorescence kinetic, PGE2 substrate; Potency, µM, for the others: top-dose activity change, negative = inhibition, usual class: inhibitors; hit rate 4.3% among 150,000; also: potency is read from the fitted curve at half-maximal effect; % is scaled to controls: 0 for no effect and ±100 for the full control effect
Target sequence (P15428 whole entry, looked up): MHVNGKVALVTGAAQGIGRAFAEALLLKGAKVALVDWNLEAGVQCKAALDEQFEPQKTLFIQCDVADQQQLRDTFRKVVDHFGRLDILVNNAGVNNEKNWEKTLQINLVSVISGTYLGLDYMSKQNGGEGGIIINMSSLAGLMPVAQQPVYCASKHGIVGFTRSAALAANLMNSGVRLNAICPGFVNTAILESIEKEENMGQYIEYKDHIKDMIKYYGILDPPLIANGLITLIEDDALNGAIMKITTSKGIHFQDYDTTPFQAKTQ
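20 nM HPGD preincubated 15 min at room temperature with compound in 50 mM Tris-HCl pH 8, 0.01% Tween 20. Started with 1 mM NAD+ and 30 uM prostaglandin E2; NADH fluorescence (360/450 nm) read 5 times over 30-s intervals, last minus first.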
HTT cytoprotect – qHTS Multiplex Assay to Identify Dual Action Probes in a Cell Model of Huntington: Cytoprotection (ATP); PC12 HTT-Q103 induced, cytoprotection, ATP luminescence, 40 h; Potency, µM (titrated, usually from 56.4 µM), without a hit: cytoprotection (ATP increase), most hits filed as activators; hit rate 0.14% among 230,000; AID 1471, 2008; active = well fitted curve in the direction sought with a large enough effect; inconclusive = small, poorly fitted or top-dose-only effect, or another doubt; inactive = no such curve, though single readings can be large; an effect the other way counts as inactive or inconclusive; also: potency is read from the fitted curve at half-maximal effect; % of control where 0% means no effect; nearly all actives have a fitted effect of over 45% in size
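Readout: ATPlite luminescence (ATP level). Model: stable PC12, inducible Htt exon1 Q103-GFP. Inducer: tebufenozide, 100 nM final. Compounds: dose series. No G418 in medium.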
PNC inhibitor – High Content Assay for Compounds that inhibit the Assembly of the Perinucleolar Compartment; PC3M PTB-GFP, PNC prevalence imaging, 16 h; stronger effect = lower value; activity change (PNC), negative = inhibition, % at 10 µM; hit rate 3.1% among 140,000;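 active = readout at or below -70, meaning at least 70% loss of cells showing the perinucleolar compartment, a nuclear body marking cancer cells; inconclusive = readout between -30 and a set limit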;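 also: plate controls were DMSO wells for no effect and camptothecin positive control wells for full effect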
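Read-out is percentage of cells bearing a perinucleolar compartment, from automated 20x imaging of fixed, Hoechst-stained PC3M PTB-GFP cells. Cells were seeded 4 h, then exposed 16 h to compound (23 nl of library stock) in duplicate plates.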
ALDH1A1 inh – qHTS Assay for Inhibitors of Aldehyde Dehydrogenase 1 (ALDH1A1). Potency, µM (titrated, usually from 75.3 µM), without a hit: top-dose activity, negative = inhibition, actives largely listed as inhibitors. hit rate 7.3% among 220,000. Purified ALDH1A1, NADH fluorescence, propionaldehyde substrate. Aldehyde dehydrogenase 1A1 (Homo sapiens), P00352. AID 1030, 2008;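 also: potency is read from the fitted curve at half-maximal effect; plate controls were no enzyme wells and a reference inhibitor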
Target sequence (P00352 whole entry, looked up): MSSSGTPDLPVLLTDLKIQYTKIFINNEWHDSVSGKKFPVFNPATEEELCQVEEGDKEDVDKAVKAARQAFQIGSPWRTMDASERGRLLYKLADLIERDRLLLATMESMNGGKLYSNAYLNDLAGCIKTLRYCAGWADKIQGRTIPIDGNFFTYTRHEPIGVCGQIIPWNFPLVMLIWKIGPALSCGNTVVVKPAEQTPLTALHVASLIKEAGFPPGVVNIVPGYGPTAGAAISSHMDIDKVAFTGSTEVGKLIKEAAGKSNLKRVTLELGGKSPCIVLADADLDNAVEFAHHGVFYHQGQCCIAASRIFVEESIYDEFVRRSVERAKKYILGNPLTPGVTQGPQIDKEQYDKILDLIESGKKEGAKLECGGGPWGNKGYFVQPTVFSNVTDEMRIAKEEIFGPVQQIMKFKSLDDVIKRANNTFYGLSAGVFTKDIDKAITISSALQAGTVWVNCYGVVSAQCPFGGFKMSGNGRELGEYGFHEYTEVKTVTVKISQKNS
HTT aggregate – qHTS Multiplex Assay to Identify Dual Action Probes in a Cell Model of Huntington: Aggregate Formation (GFP) | Potency, µM (doses to about 46.1 µM), for inactives: top-dose activity change, negative = inhibition, most hits filed as inhibitors | hit rate 1.1% among 220,000 | AID 1688, 2009 | PC12 HttQ103-GFP aggregates, Acumen cytometry, 40 h; active = well fitted curve in the direction sought with a large enough effect; inconclusive = small, poorly fitted or top-dose-only effect, or another doubt; inactive = no such curve, though single readings can be large; an effect the other way counts as inactive or inconclusive; also: potency is read from the fitted curve at half-maximal effect; % is scaled to controls: 0 for no effect and ±100 for the full control effect; nearly all actives have a fitted effect of over 60% in size
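Using laser scanning cytometry, GFP-positive aggregates were counted after lysis of PC12 cells induced with 100 nM tebufenozide to express HTT exon 1 Q103–GFP. Compounds were tested in titration.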
GoLoco inh red – qHTS Assay for Inhibitors of RGS12 GoLoco Motif Activity (Red Fluorophore); Guanine nucleotide-binding protein G(i) subunit alpha-1 (Homo sapiens), P63096; Gai1:RGS12 GoLoco peptide FP, rhodamine, 10 min; Potency, µM (titrated, usually from 61.6 µM), inactives show at the top dose activity, negative = inhibition, hits mostly inhibitors; hit rate 0.44% among 230,000; active = well fitted inhibition curve with a large enough effect, not every such curve was filed as active; inactive = no such curve, though single readings can be large or run the other way; also: potency is read from the fitted curve at half-maximal effect; % is scaled to controls: 0 for no effect and ±100 for the full control effect; nearly all actives have a fitted effect of over 30% in size
* hit, by the source's call; ? = inconclusive; . = no result shown; ! = a repeat was not active; [ ] = remark or other dose. Sampled rows, rich in hits. Any-hit rate of the full collection: about 11%. Unless noted, calls follow the shape of the dose curve; as a rule, active = well fitted inhibition curve with a large enough effect (not every such curve was filed as active); inconclusive = small, poorly fitted or top-dose-only effect, or another doubt; inactive = no such curve, though single readings can be large or run the other way.

SMILES	HPGD block	HTT cytoprotect	PNC inhibitor	ALDH1A1 inh	HTT aggregate	GoLoco inh red
CC1(C)CC(=O)c2sc(NC(=O)Cc3cccs3)nc2C1	-24%	14%[10 µM]	187	0.79µM*	?	-2%
COc1ccc(N=C2C(=O)N3c4c(cccc42)C(C)=CC3(C)C)cc1	-19%	6%[10 µM]	2	2µM*	14%	-4%
CC1(C)OC(=O)C(=CNc2ccccc2)C(=O)O1	-18%	-16%[0.074 µM]	3	?	-2%	5%
O=C1C2=CC[C@H]3C(=O)N(Cc4ccc5c(c4)OCO5)C(=O)[C@@H]3[C@@H]2[C@H](O)[C@@H]2O[C@H]12	.	?	.	3%[13.5 µM]	.	.
Nc1nc(-c2ccccc2)c(-c2ccccc2)c(-c2nc(N)nc(-c3ccccc3)c2-c2ccccc2)n1	-1%	-8%[10 µM]	.	6%[13.5 µM]	.	2%[14.2 µM]
CCn1c(NCc2cc(OC)ccc2OC)nc2ccccc21	-9%	-32%	-22	-12%	8%	11%
O=C(/C=C/c1cccc([N+](=O)[O-])c1)n1cnc2ccccc21	.	18%	.	17%	?	28%
Cc1ccccc1C(=O)Nc1cccc(NC(=O)Cn2cnc3c(=O)n(C)c(=O)n(C)c32)c1	-8%	-96%[0.074 µM]	-27	-14%	?	4%
Nc1nc(NCc2ccco2)nc(N2CCCCC2)c1[N+](=O)[O-]	-5%	.	3	4µM*	23%	16%
CCN(CC)c1nc(N)c2c(N)n(-c3ccccc3C)c(=S)c(C#N)c2c1C#N	20µM*	-5%	16	?	-11%	34%
CCCCS/C(=C(/C#N)C(N)=O)c1cc2c([nH]1)CCCC2	?	9%	76	14µM*	-20%	125%
CCN1/C(=C/C(C)=O)Sc2ccc(OC)cc21	13µM*!	10%	?	?	?	2%
COc1ccc(NC2=NC(=S)N(c3ccccc3C)C23CCCCC3)cc1	-12%	-8%	36	-13%	22%	-1%
Cc1cc2c(c(=O)n1Cc1ccco1)C(c1cccnc1)C(C#N)=C(N)O2 (stereo not given)	-19%	-13%[0.074 µM]	?	7.5µM*	9%[9.22 µM]	59%
COc1ccc(Cc2nc(=S)[nH][nH]2)cc1Br	.	-3%	.	6.3µM*	24%	14%
COc1ccc(C)cc1Nc1ccc(C(=O)O)cc1[N+](=O)[O-]	.	-19%	.	3%	-19%	5%
O=C(O)c1cccnc1SC1CC(=O)N(c2ccccc2)C1=O (stereo not given)	.	1%[10 µM]	.	.	-8%[9.22 µM]	7%
CC(C)CCNC(=O)COC(=O)/C=C/c1ccc2ccccc2n1	.	0%	.	-2%	7%[9.22 µM]	-3%
Cc1cc(C)c(S(=O)(=O)N(C)c2ccccc2)c(C)c1	.	-8%	.	6%	-27%	9%
O=S(=O)(c1ccc(F)cc1)c1nc(-c2ccco2)oc1Nc1ccc(F)cc1	-16%	6%[10 µM]	-4	?	2%	21%
Cc1ccc(S(=O)(=O)n2nc(OC(=O)c3cccs3)cc2N)cc1	-12%	-17%	67	2µM*	4%	7%
Cc1nc2ccccc2n1CC(=O)NN	.	.	.	1%	.	-3%
Cc1cccn2c(=O)c(C=O)c(N3CCCCCC3)nc12	-24%	9%	-24	11µM*	?	9%
COc1ccccc1NC(=O)CCSCCC(=O)Nc1ccccc1OC	-16%	8%[0.074 µM]	-8	14µM*	5%	23%
CN1CCN(C(=S)c2ccc(Br)cc2)CC1	.	-7%[10 µM]	-16	-39%	-2%	.
SMILES	HPGD block	HTT cytoprotect	PNC inhibitor	ALDH1A1 inh	HTT aggregate	GoLoco inh red
COc1ccccc1N1CCN(C(=O)c2cc3c(s2)CCC3)CC1	-18%	7%	32	20µM*	-23%[1.84 µM]	-4%
Cc1cc(NC(=O)CCCS(=O)(=O)c2nc(-c3cccs3)cc(C(F)(F)F)n2)no1	?	-88%	?	?	10µM*	-5%
Cc1ccc(CC2SC(=O)NC2=O)cc1Cl (stereo not given)	-22%	-14%[10 µM]	-100*	32µM*	-16%	-2%
CC1CCN(C(=O)CCc2nc3cc(S(=O)(=O)N(C)C)ccc3n2C)CC1	-7%	2%	19	11µM*	-5%	24%
CC1CCCCC1NC(=O)c1cn(C)c2ccc(S(=O)(=O)N3CCCC3)cc2c1=O (stereo not given)	-2%	6%	-15	13µM*	4%	5%
Cc1c(C)c2c(c(C)c1O)CCC(C)(COc1ccc(Cc3sc(=O)[nH]c3O)cc1)O2 (stereo not given)	-8%	25%	.	8%	.	1%
Cc1cc(OCC(=O)N2CCc3ccccc3C2)c2c(-c3ccccc3)cc(=O)oc2c1	-18%	-9%	?	14µM*	?	-2%
C=CCn1c(SCc2c(C(=O)OC)sc(N)c2C(=O)OC)nnc1-c1ccc(Br)cc1	?	-15%	?	25µM*	27%[9.22 µM]	68%
OC1(c2ccc(F)cc2)CN(c2ccccc2)C2=[N+]1CCS2 (stereo not given)	-8%	9%[10 µM]	-25	-2%	-12%	12%
CCCC(=O)NCCc1ccc(S(N)(=O)=O)cc1	-12%	21%	?	4.5µM*	-1%	6%
O=C(O)Cn1cc(/C=C/[N+](=O)[O-])c2ccccc21	.	.	.	-11%	0%	14%
CC(NC1CCCCC1)C(=O)NN=C(c1ccccc1)c1ccccc1 (stereo not given)	.	-9%[10 µM]	.	3.5µM*	-2%[9.22 µM]	3%
CC1CCCCN1C(=O)c1cccc(NC(=O)c2ccccc2)c1 (stereo not given)	.	5%[10 µM]	.	3%	-4%[9.22 µM]	3%
Cc1ccccc1OCCc1c(C)[nH]c(=S)[nH]c1=O	.	-50%[10 µM]	.	20µM*	18%	-10%
O=C(COc1ccc(Cl)cc1)NCc1nnc2c3ccccc3c(-c3ccccc3)nn12	-18%	11%[10 µM]	-108*	?	18%	-2%
CC(C)(C)c1ccc(/C=C/C(=O)Nc2nncs2)cc1	-2%	7%[0.074 µM]	-20	-2%	-4%	9%
O=C(COC(=O)/C=C/c1ccco1)NCc1ccco1	.	-1%	.	-11%	-15%	2%
COc1cc(C2NC(=S)NC(C)=C2C(=O)Nc2ccc(C)cc2)ccc1O (stereo not given)	.	2%[10 µM]	.	-2%	-12%[9.22 µM]	24%
CN1CCN(c2nc(-c3cccnc3)nc3ccccc23)CC1	-13%	0%	?	-1%	17%	4%
